Sfp inh: inhibitors of Bacillus subtilis Sfp phosphopantetheinyl transferase. Q9F4F7. Biochemical Sfp PPTase activity, qHTS. Potency, µM, hits mostly inhibitors. 310,000 compounds, 3.5% hits;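 note: the enzyme is Sfp with the accession as filed and its product quenches rhodamine fluorescence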
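With Hepes-Na pH 7.6 buffer containing 10 mM MgCl2, Sfp (15 nM) modified BHQ-2-YbbR (12.5 uM) using rhodamine-CoA (5 uM). Two reads 30 minutes apart at 525/598 nm yielded each well's rate.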
HP1b chromo inh: inhibitors of HP1-beta chromodomain binding to methylated histone tails; AlphaScreen HP1-beta / biotin-H3K9me3 peptide binding; Potency, µM (doses to about 114 µM), most hits filed as inhibitors; 390,000 compounds, 0.56% hits; AID 540317; note: nearly all actives have a fitted effect of over 70% in size
Target sequence (P83916 whole entry, looked up): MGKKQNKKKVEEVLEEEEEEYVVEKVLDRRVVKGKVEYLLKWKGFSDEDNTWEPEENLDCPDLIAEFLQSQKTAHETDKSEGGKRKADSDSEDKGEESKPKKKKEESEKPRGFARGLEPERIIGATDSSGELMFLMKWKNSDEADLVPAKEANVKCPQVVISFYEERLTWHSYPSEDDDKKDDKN
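AlphaScreen: HP1-beta (50 nM) preformed 30 min with biotin-H3(1-18)K9me3 peptide (50 nM) in PBS pH 7.4, 0.01% Tween-20. Compound added for 30 min at RT, then streptavidin donor/nickel chelate acceptor beads (10 ug/mL) for 30 min.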
G9a inh: G9a (human) methyltransferase inhibition | AID 504332 | G9a H3K9 monomethylation, AlphaScreen, 2 h | 350,000 compounds, 8.8% hits | Potency, µM (top dose mostly 102 µM), actives largely listed as inhibitors | Q96KQ7; note: nearly all actives have a fitted effect of over 75% in size
Target sequence (Q96KQ7 913-1193 limits assumed): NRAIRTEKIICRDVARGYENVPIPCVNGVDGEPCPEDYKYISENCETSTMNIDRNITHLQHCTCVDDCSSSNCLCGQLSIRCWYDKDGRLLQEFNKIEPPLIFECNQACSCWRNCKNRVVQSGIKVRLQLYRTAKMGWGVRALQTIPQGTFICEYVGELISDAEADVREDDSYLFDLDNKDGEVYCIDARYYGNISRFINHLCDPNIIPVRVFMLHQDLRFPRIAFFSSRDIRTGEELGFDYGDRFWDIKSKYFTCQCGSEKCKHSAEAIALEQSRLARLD
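AlphaScreen read-out: biotin-H3K9 peptide (500 nM) methylation by 20 nM enzyme with 20 uM SAM, 2 h at room temperature after 15 min compound preincubation; anti-monomethyl H3K9 antibody plus donor/acceptor beads, 10 min dark.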
12-LOX inh: ALOX12 (human) lipoxygenase inhibition; purified 12hLO, xylenol orange hydroperoxide absorbance; Potency, µM (titrated, usually from 108 µM), usual class: inhibitors; AID 1671190; 580,000 compounds, 1.1% hits
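Purified human 12hLO (150 nM final) in 25 mM Hepes, 0.01% Triton X-100, pH 7.0 was preincubated 15 min at room temperature with compound. Then 40 uM arachidonic acid was added, 30 min. Hydroperoxide was read by Fe-XO absorbance ratio 573/405 nm.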
JMJD2A Tudor: blocks the human JMJD2A Tudor domain. AID 504339. AlphaScreen JMJD2A-Tudor / H3K4me3 peptide binding. Potency, µM (series often up to 114 µM), usual class: inhibitors. O75164. 390,000 compounds, 4.4% hits; note: nearly all actives have a fitted effect of over 50% in size
BAZ2B block: BAZ2B (human) inhibition | AlphaScreen BAZ2B-H3K14Ac peptide displacement | Potency, µM (highest dose often 114 µM), hits mostly inhibitors | 360,000 compounds, 4.4% hits; note: nearly all actives have a fitted effect of over 60% in size
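Inhibition is scored as reduced AlphaScreen emission. The BAZ2B/b-H3(5-23)K14Ac complex (50 nM each) in PBS pH 7.4, 0.01% Tween-20 meets compound (up to 110 uM) for 30 min at RT before bead addition.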
Hits are given with their value; – = inactive; ? = inconclusive; · = not tested or not shown; [ ] = remark or other dose. An excerpt weighted towards active compounds, which were near 8.7% of everything screened. Calls come from the whole dose curve; as a rule, active = well fitted curve in the direction sought with a large enough effect; inconclusive = small, poorly fitted or top-dose-only effect, or another doubt; inactive = no such curve, though single readings can be large; an effect the other way counts as inactive or inconclusive.

SMILES	Sfp inh	HP1b chromo inh	G9a inh	12-LOX inh	JMJD2A Tudor	BAZ2B block
COc1ccc(-c2cc(=O)c3ccccc3o2)cc1	–	–	–[12.7 µM]	–	–	–
Fc1ccc(/C=N/N2CCN(Cc3ccccc3)CC2)cc1	–	?	79µM	?	?	45µM
CCOn1c(=O)c(-c2ccccc2)[n+]([O-])c2ccccc21	–	–	–	–	–	–
Cn1c(=O)c2c(=O)cc(NNC(=O)CC#N)[nH]c2n(C)c1=O	–	–	?	?	–	–
Nn1c(SCC(=O)Nc2nccs2)nnc1C1CC1	–	–	39.8µM	·	–	–
NS(=O)(=O)c1ccc(N/N=C/c2cccc(Cl)c2)c([N+](=O)[O-])c1	·	·	·	–	·	·
O=C1C=CC(=O)N1c1ccc(OC(F)F)cc1	?	20µM	1.41µM	–	15.8µM	?
CC(C)c1noc(-c2cn(C3CCN(C(=O)c4cccc(C(F)(F)F)c4)C3)nn2)n1 (stereo unspecified)	·	·	·	–	·	·
C#CCOCCOCCOCCNc1nc(N2CCN(C(=O)[C@H]([C@@H](C)CC)n3cc([C@@H](N)CO)nn3)CC2)nc(N2CCN(C(=O)[C@H](CCCCN)n3cc([C@@H](N)CO)nn3)CC2)n1	·	–	·	–	56.2µM	·
O=C(O)c1ccc(N/N=C/c2ccnc3ccccc23)cc1	–	–	?	–	–	–
O=[N+]([O-])c1cc(CSC2=NCCN2)ccc1O	–	–	25µM	–	–[11.4 µM]	?
COc1ccc(OC)c(C2CC(=O)N3CN(c4ccccc4F)CSC3=C2C#N)c1 (stereo unspecified)	?	14µM	2.2µM	?	22µM	22µM
Nc1c(C(=O)Nc2ccc(F)cc2)sc2nc(-c3ccco3)ccc12	7.94µM	–	39.8µM	?	–	–
N#C/C(=C\c1ccccn1)c1nc2ccccc2s1	–	–	–	32µM	–	–
C/C=C/Cn1c(SCCCc2ccccc2)nc2c1c(=O)[nH]c(=O)n2C	–	–	45µM	?	–	–
COc1ccc(/C=C(\C#N)C(=O)C(C)(C)C)cc1OCc1cccc(C(F)(F)F)c1	·	·	·	–	·	·
CCC(=O)Nc1nc2ccc(CC(=O)N3CCN(c4ccc(F)cc4)CC3)cc2s1	·	·	·	–	·	·
O=C(O)c1ccc(CNc2ccccc2C(=O)O)cc1	–	–	?	–	56µM	?
CC1(C(=O)NCc2ccccc2)Cn2c(ccc2-c2ccco2)C(=O)N1Cc1ccccc1F (stereo unspecified)	·	·	·	–	·	·
O=C(CSc1nc(-c2ccccc2)cs1)C12CC3CC(CC(C3)C1)C2	·	·	·	–	·	·
COC(=O)C1=C(C)N=C2SC=C(CC(=O)NCC3CCCO3)N2C1c1ccccc1OC (stereo unspecified)	·	·	·	–	·	·
Cc1ccc(NC(=O)c2ccc3c(c2)N(C)C2CCCCN2C3=O)cc1C (stereo unspecified)	·	·	·	–	·	·
O=c1c2c3c(sc2n(CCN2CCOCC2)c(=O)n1Cc1ccco1)CCCCC3	45µM	–	–	–	89µM	–
Cc1c(Cl)cccc1NC(=O)COc1ncnc2ccccc12	·	·	·	–	·	·
Cc1ccc(NC(=O)N2CC3CCCN3c3ccccc32)cc1Cl (stereo unspecified)	·	?	8.9µM	–	40µM	28µM
SMILES	Sfp inh	HP1b chromo inh	G9a inh	12-LOX inh	JMJD2A Tudor	BAZ2B block
Cc1[nH]n(S(=O)(=O)c2ccccc2)c(=O)c1N=Nc1cccc(Cl)c1	–	–	·	?	–	–
O=C(N/N=C/c1ccc(O)cc1O)C(=O)N/N=C/c1ccc(O)cc1O	–	–	–	–	2.51µM	35.5µM
C=CCN1CCCN(Cc2ccc(C#N)cc2)CC1	·	·	·	–	·	·
Cc1ccc(S(=O)(=O)N(CCC(=O)N2CCOCC2)c2ccccc2)cc1	·	–	14.1µM	–	–	–
N#Cc1nc(-c2ccc([N+](=O)[O-])cc2)oc1N1CCCC1	·	·	·	–	·	·
Cc1ccc(S(=O)(=O)Nc2ccc3c(c2)n(C)c(=O)n3C)c(C)c1	–	–	·	–	–	–
Cc1ccc(-c2cc(C(=O)Nc3cc(C)n(C)n3)c3ccccc3n2)cc1	·	·	·	–	·	·
COc1ccc(NC(=O)CN2C(=O)COc3ccc(C(=O)COc4ccccc4F)cc32)cc1	·	·	·	–	·	·
COCCCN1C(=O)c2ccc(C(=O)N3CCN(c4ccc(OC)cc4)CC3)cc2C1=O	–	–	–	–	–	–

Screening results: PubChem, National Center for Advancing Translational Sciences (NCATS)
